Results: PubChem BioAssay (NCATS)
Several values for one entry are separate records, joined by “and”; a condition that tells them apart may be missing. Identical values can stand only once. Records with an inconclusive call do not appear. Activity calls are given as the source filed them.

Target: Androgen receptor (Homo sapiens) (UniProt P10275)
Assay: qHTS assay for small molecule agonists of androgen receptor signaling (AID 588515; active = well fitted curve in the direction sought with a large enough effect in the signal ratio, with a control signal flat; the % refers to the signal ratio; also: potency is read from the fitted curve at half-maximal effect; as to activation: % is scaled to controls: 0 for no effect and ±100 for the full control effect)
Conditions: AR-UAS-bla HEK293, beta-lactamase ratio, agonist 16 h; activation: stronger effect = higher value
Outline: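 Stimulation of an AR-responsive β-lactamase reporter in GripTite HEK293 cells was measured after 16 h compound exposure at 37 °C, via CCF4 fluorescence after 2 h RT. EC50 from Hill fits, normalized to R1881 at 30 nM.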

Androgen receptor (Homo sapiens), sequence (P10275 whole entry, looked up): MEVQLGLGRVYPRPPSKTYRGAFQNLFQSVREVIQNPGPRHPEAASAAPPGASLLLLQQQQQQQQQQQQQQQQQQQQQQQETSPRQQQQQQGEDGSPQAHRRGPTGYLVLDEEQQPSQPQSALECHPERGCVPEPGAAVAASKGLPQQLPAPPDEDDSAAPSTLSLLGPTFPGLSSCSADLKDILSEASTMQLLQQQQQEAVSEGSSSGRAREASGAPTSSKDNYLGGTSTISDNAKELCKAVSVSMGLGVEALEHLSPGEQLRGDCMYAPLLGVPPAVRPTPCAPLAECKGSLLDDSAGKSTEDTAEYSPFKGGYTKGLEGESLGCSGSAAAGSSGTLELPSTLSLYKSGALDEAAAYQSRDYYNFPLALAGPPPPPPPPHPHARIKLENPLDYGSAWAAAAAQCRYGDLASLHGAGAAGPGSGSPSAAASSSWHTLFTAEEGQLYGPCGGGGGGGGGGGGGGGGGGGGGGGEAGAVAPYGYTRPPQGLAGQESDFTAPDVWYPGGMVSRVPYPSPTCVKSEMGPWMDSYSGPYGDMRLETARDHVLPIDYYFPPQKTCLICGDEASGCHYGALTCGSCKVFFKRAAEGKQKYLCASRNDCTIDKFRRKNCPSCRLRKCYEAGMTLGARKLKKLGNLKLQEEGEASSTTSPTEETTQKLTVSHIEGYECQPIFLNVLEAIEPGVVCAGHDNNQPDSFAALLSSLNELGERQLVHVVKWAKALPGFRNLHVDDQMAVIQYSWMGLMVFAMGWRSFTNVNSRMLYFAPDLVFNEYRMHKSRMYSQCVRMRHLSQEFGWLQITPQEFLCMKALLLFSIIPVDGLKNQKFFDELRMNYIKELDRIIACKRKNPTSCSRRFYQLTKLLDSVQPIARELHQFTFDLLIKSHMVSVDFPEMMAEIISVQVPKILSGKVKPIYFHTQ

Question: With `CC(C)(Sc1ccc(CCN(CCCCC2CCCCC2)C(=O)NC2CCCCC2)cc1)C(=O)O` as the molecule, how does the activation read?
Answer: -10.8% (inactive)

Question: For `C[C@]12CCC(=O)C=C1CC[C@@H]1[C@@H]2[C@@H](O)C[C@@]2(C)[C@H]1CC[C@]2(O)C(=O)CO`, which Potency is on record?
Answer: 14.1 nM (active)

Question: For `O=NN(CCCl)C(=O)NCCCl`, which activation is on record?
Answer: 15.8% (inactive)

Question: Which activation does the source give for `CC(=O)Oc1ccccc1C(=O)O` here?
Answer: -3.22% (inactive) and 7.95% (inactive)

Target: Androgen receptor (Homo sapiens) (UniProt P10275)
Assay: qHTS assay for small molecule antagonists of androgen receptor signaling (AID 588516; active = well fitted curve in the direction sought with a large enough effect in the signal ratio, with a control signal flat, not every such curve was filed as active; the % refers to the signal ratio; also: % is scaled to controls: 0 for no effect and ±100 for the full control effect)
Conditions: AR-UAS-bla HEK293, beta-lactamase ratio, antagonist mode, 16 h; series mostly up to 76.8 µM
Outline: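 Antagonist mode: inhibition of R1881-stimulated (10 nM final) bla reporter in GeneBLAzer AR HEK 293 cells, 16 h at 37C, compounds titrated. IC50 and efficacy from Hill-equation fits of 405/460–530 nm FRET ratios.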

Question: With `CC(C)(Sc1ccc(CCN(CCCCC2CCCCC2)C(=O)NC2CCCCC2)cc1)C(=O)O` as the molecule, how does the outcome read?
Answer: inactive

Question: Which outcome does the source give for `O=NN(CCCl)C(=O)NCCCl` here?
Answer: inactive

Question: With `CC(=O)Oc1ccccc1C(=O)O` as the molecule, how does the outcome read?
Answer: inactive

Target: Glucocorticoid receptor (Homo sapiens) (UniProt P04150)
Sequence (P04150 whole entry, looked up): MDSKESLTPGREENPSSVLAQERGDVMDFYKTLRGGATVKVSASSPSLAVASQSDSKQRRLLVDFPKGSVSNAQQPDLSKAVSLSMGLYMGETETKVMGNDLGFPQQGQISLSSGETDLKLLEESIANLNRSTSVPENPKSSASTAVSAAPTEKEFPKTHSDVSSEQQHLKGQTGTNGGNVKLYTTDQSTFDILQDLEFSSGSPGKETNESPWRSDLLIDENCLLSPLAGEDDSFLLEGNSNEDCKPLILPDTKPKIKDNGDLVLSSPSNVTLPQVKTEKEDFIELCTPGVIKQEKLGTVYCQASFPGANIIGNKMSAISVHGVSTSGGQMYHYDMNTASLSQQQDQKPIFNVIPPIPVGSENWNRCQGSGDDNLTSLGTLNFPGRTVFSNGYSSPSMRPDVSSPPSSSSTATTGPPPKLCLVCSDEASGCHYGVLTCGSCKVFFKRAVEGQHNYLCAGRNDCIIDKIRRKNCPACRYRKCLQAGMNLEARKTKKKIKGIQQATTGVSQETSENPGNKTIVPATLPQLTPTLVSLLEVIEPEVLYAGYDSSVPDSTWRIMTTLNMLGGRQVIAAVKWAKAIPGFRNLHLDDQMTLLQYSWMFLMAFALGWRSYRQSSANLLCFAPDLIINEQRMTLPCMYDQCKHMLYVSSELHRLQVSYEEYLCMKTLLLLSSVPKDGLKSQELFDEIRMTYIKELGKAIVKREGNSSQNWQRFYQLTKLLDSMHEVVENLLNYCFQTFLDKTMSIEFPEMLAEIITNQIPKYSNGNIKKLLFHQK
Assay: qHTS assay for small molecule agonists of glucocorticoid receptor signaling (AID 588532; active = well fitted curve in the direction sought with a large enough effect in the signal ratio, with a control signal flat; the % refers to the signal ratio;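 also: 100% = dexamethasone at 0.1 µM and 0% = DMSO only wells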)
Conditions: HeLa MMTV-bla, beta-lactamase ratio, agonist, 18 h; stronger effect = higher value; percent of dexamethasone control, DMSO zero
Outline: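 Agonist-mode qHTS: GRE-driven beta-lactamase in HeLa cells exposed 18 h to titrated compounds (up to 92 uM), then CCF4 ratio read after 2 h at RT; Hill-fitted EC50, efficacy relative to 0.1 uM dexamethasone.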

Question: With `Cn1cnc([N+](=O)[O-])c1Sc1ncnc2nc[nH]c12` as the molecule, how does the activation read?
Answer: -7.04% (inactive) and 6.25% (inactive)

Question: For `NC[C@H](O)c1ccc(O)c(O)c1`, which activation is on record?
Answer: -3.45% (inactive)

Question: Which activation does the source give for `NC(N)=NC(=O)c1nc(Cl)c(N)nc1N` here?
Answer: 0.0438% (inactive)

Question: For `O=NN(CCCl)C(=O)NCCCl`, which activation is on record?
Answer: 14.4% (inactive)

Question: With `NC(=O)c1cnccn1` as the molecule, how does the activation read?
Answer: -2.74% (inactive) and -4.57% (inactive)

Question: Which activation does the source give for `CCCC(CCC)C(=O)O` here?
Answer: 0.686% (inactive) and -7.28% (inactive) and -7.7% (inactive)

Question: Which activation does the source give for `CC(=O)Oc1ccccc1C(=O)O` here?
Answer: 0.393% (inactive) and 3.49% (inactive)

Question: For `Cc1ccccc1C(OCCN(C)C)c1ccccc1` (stereo not given), which activation is on record?
Answer: 2.67% (inactive)

Question: Which activation does the source give for `O=C1CCC(N2C(=O)c3ccccc3C2=O)C(=O)N1` (stereo not given) here?
Answer: -2.05% (inactive)

Question: With `O=c1[nH]cnc2[nH]ncc12` as the molecule, how does the activation read?
Answer: 1.38% (inactive)

Tested on: not listed separately
Assay: qHTS assay for small molecule antagonists of peroxisome proliferator-activated receptor delta signaling (AID 588535);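 also: cells co-treated with a PPAR-delta agonist as stimulator during compound exposure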
Conditions: HEK293T PPARd-UAS-bla, beta-lactamase FRET ratio, 18 h; 460 nm channel
Outline: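 Titrations were run on PPAR-delta-UAS-bla HEK293T cells in charcoal/dextran-stripped serum, incubated 18 h at 37 C. CCF4 fluorescence (460/530 nm) after 2 h RT; Hill equation yields IC50 and maximal response.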

Question: For `NS(=O)(=O)c1cc2c(cc1Cl)NC=NS2(=O)=O`, which max response is on record?
Answer: -29%

Question: For `NC[C@H](O)c1ccc(O)c(O)c1`, which max response is on record?
Answer: -17.3%

Question: Which max response does the source give for `C[C@]12CCC(=O)C=C1CC[C@@H]1[C@@H]2[C@@H](O)C[C@@]2(C)[C@H]1CC[C@]2(O)C(=O)CO` here?
Answer: 46.7%

Question: Which max response does the source give for `O=NN(CCCl)C(=O)NCCCl` here?
Answer: 85.8%

Question: For `NC(=O)c1cnccn1`, which max response is on record?
Answer: 33.3%

Question: For `Cc1ccccc1C(OCCN(C)C)c1ccccc1` (stereo not given), which max response is on record?
Answer: -16.5%

Question: For `O=C1CCC(N2C(=O)c3ccccc3C2=O)C(=O)N1` (stereo not given), which max response is on record?
Answer: 27.4%

Question: With `O=c1[nH]cnc2[nH]ncc12` as the molecule, how does the max response read?
Answer: -19.9%
